STAT1 blocker – reduces IFN-gamma driven STAT1 reporter signal; 200,000 tested, 0.35% active; inhibition, % at 5.5 µM; NIH 3T3 STAT1-luciferase reporter, luminescence;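 active means inhibition above a set limit, the mean inhibition across all tested compounds plus 3 SD, cut at about 34% in these data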
Platelet DG rel – platelet dense granule release activity | human platelet-rich plasma, SFLLRN dense granule ATP release, luminescence | inhibition, %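 (compounds screened at 7.5 µM in platelet-rich plasma)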 | 300,000 tested, 0.22% active | AID 1663;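 active means mean replicate score, as percent of positive control, at or above 50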
STAT3 inh – STAT3 signaling inhibition; 190,000 tested, 0.89% active; inhibition, % at 5.5 µM; U3A cells, IL-6 STAT3-luciferase reporter, luminescence; host cell line lacks STAT1;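 active means inhibition above the mean inhibition across all screened compounds plus 3 SD, cut at about 44% in these data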
PPC-1+TRAIL kill – PPC-1 cancer cell killing with TRAIL present; cell killing (% activity), % at 4 µM or 5 µM; 220,000 tested, 0.41% active; PPC-1 cells + TRAIL, ATPLite viability luminescence;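 active means cell killing above 50% in the first pass at 4 µM, then a duplicate retest at 5 µM averaging 50% or more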
TRAIL sens C8 – caspase-8 TRAIL sensitization | inhibition (viability loss, TRAIL sensitization), % at 10 µM | 360,000 tested, 1% active | NB7+C8 cells + TRAIL, ATPlite viability luminescence;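 active means compounds causing at least 50% loss of cell viability in the single-dose screen, relative to plate controls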
PPC1 cytotox – kills PPC-1 cells; shares compounds with PPC-1+TRAIL kill; PPC-1 viability, ATPlite luminescence, overnight; cytotoxicity, % at 5 µM; 1,200 tested, 50% active; AID 1447;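 active means reconfirmed compounds whose average cytotoxicity reaches 50% or more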
Numbers stand for hits; - = inactive; . = no result given. In the library only some 1.6% were active in any assay of this set; here they are far more common.

SMILES	STAT1 blocker	Platelet DG rel	STAT3 inh	PPC-1+TRAIL kill	TRAIL sens C8	PPC1 cytotox
COc1ccc(-c2nc(-c3cccs3)no2)cc1	.	-	.	-	63	-
COc1ccc(C(=O)Nc2cnccn2)cc1[N+](=O)[O-]	.	-	.	.	-	.
CC(C)N1C(=O)c2ccccc2NC(=O)C1C(=O)NCc1cccc(C(F)(F)F)c1 (centres undefined)	.	.	.	.	-	.
CC(=NNC(=S)N1CCN(c2ccccn2)CC1)c1nccs1	.	.	.	.	-	.
C/C(=N\Nc1nc2ccccc2[nH]1)c1ccc2c(c1)OCO2	-	-	-	-	-	.
NS(=O)(=O)c1ccc(N2C(=O)CCCC2=O)cc1	.	.	.	.	-	.
COc1ccc(-c2cn3c4c(sc3n2)CCCC4)cc1	-	-	-	76	79	74
CCOC(=O)Cn1c(-c2ccccn2)nc2ccccc21	-	-	-	-	-	.
O=C(Nc1nnc(SCC(=O)N2CCOCC2)s1)c1ccccc1Cl	-	-	-	58	69	56
CCOC(=O)CSc1ncnc2c1cnn2-c1ccc(C)cc1	-	-	-	-	-	-
C/C(=N/OCC(=O)Nc1ccc(C)cc1C)c1cccs1	-	-	-	-	-	-
Cc1[nH]n(-c2ccccc2)c(=O)c1/C=N/Nc1nncc(-c2ccccc2)n1	-	-	-	63	58	58
O=S(=O)(Nc1ccc(-c2ccc3nncn3n2)cc1)c1ccc(Cl)s1	.	-	.	.	-	.
O=C(Nc1ccccc1)Nc1cc(OCC(F)(F)F)cc(OCC(F)(F)F)c1	-	-	-	-	-	-
NS(=O)(=O)c1ccc(CCNC(=O)c2cc(-c3ccc(Br)cc3)nc3ccccc23)cc1	-	-	-	-	-	.
O=C(Nc1ccc2c(c1)OCCO2)c1cccc(C(=O)Nc2ccc3c(c2)OCCO3)c1	.	-	.	.	-	.
Cc1ccc(S(=O)(=O)Nc2ccccc2OC(C(=O)OC(C)(C)C)C(=O)OC(C)(C)C)cc1	.	.	.	.	-	.
CC(C)(O)C#Cc1ccc(N2C(c3ccsc3)=Cc3ccc(F)cc3C2c2c[nH]c3ccccc23)cc1 (centres undefined)	.	.	.	.	-	.
CCOc1ccc(NC2=CC(=O)CCC2)cc1	.	-	.	.	-	.
O=C(Nc1ccccn1)c1ccc2ccccc2n1	-	-	-	-	55	52
Cc1cc(/C=C2/C(=N)N3C(=NC2=O)SN=C3S(C)(=O)=O)c(C)n1-c1ccc(F)cc1	-	-	-	-	-	.
COc1cc(/C=C2/SC(=S)N(CCC(=O)Nc3cccnc3)C2=O)cc(OC)c1OC	.	.	.	.	-	.
COc1ccc(-c2nc(-c3ccccn3)no2)cc1	96	61	109	93	96	92
Cc1cccc(C)c1NC(=O)C1(C)CN(S(C)(=O)=O)CC(=O)N1CCc1ccccc1F (centres undefined)	.	.	.	.	-	.
CCN(CC)c1ccc(C2N(C(=O)N3CCOCC3)CCN2S(=O)(=O)c2ccc(C)cc2)cc1 (centres undefined)	-	-	-	-	-	-
SMILES	STAT1 blocker	Platelet DG rel	STAT3 inh	PPC-1+TRAIL kill	TRAIL sens C8	PPC1 cytotox
CC1(C(=O)NS(=O)(=O)c2ccc(Cl)cc2)CCN1C(=O)Cc1ccsc1 (centres undefined)	.	.	.	.	-	.
CC(C)NC(=O)C1(C)CN(S(C)(=O)=O)CC(=O)N1Cc1ccc2c(c1)OCO2 (centres undefined)	.	.	.	.	-	.
O=C(O)c1ccc2c(c1)C(=O)N(c1cccc(-c3nc4ccccc4s3)c1)C2=O	-	-	-	-	-	-
Clc1ccccc1CSc1nc2ccncc2[nH]1	-	-	-	75	76	76
O=C(c1ccco1)N1CCN(c2ncnc3c2cnn3-c2ccccc2)CC1	-	-	-	-	-	-
CCN(CC)c1ccc2c(O)cc(=O)oc2c1	-	-	-	-	-	.
COc1ccccc1-n1c(C)cc(/C=C2/C(=N)N3C(=NC2=O)SN=C3S(C)(=O)=O)c1C	-	-	-	-	58	55
Cc1ncc2c(n1)NC(=O)NC2	.	.	.	.	-	.
COc1ccc(C(=O)O/N=C(\N)c2ccccc2)c(OC)c1	34	-	76	-	-	-
COC(C(=O)Nc1ccnn1C1CCN(Cc2ccc(Cl)s2)CC1)c1ccccc1 (centres undefined)	.	-	.	.	-	.
CCOC(=O)c1nn(-c2ccc3c(c2)CCN3C(C)=O)cc1O	-	-	-	-	62	-
CN(N=Nc1nc[nH]c1C(=O)NN)C1CCCCC1	.	.	.	.	-	.
COc1ccccc1NCC(=O)N/N=C/c1c(O)ccc2ccccc12	.	-	.	.	-	.
CCOc1ccc(-c2cn3ccccc3n2)cc1	53	.	89	91	84	89
Cc1cc(N=Nc2ccc(C)c(N=Nc3cc(C)c(N)cc3N)c2)c(N)cc1N	.	-	.	64	51	63
O=C1CC(c2ccccc2)=NO1	.	.	.	.	-	.
